Screening results from PubChem.
The list is not random: actives were taken first. Their share in the collection is about 27%.
Cav3 T inh – human Cav3.2 channel inhibition, primary screen; O95180; Cav3.2-expressing cells, Fluo-4 calcium fluorescence FDSS; stronger effect = lower value; B-score at 10 µM; hit rate 4% among 100,000; AID 449739;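 active = single-dose well whose peak fluorescence ratio is a statistical outlier from its plate by either plate-standardised score or position-corrected B-score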
CYP2C9 inh – human CYP2C9 inhibition; P11712; CYP2C9 Supersomes, luciferin-H conversion, luminescence; inhibition, % at 5 µM; hit rate 20% among 96,000; AID 777;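 active = blocking of liver enzyme CYP2C9 beyond about 50% at 5 µM, limit read from the data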
CYP2C19 act – cytochrome P450 2C19 (human) activation. P33261. recombinant CYP2C19, luciferin-H EGE luminescence; stronger effect = higher value; 0 = fully inhibited enzyme, 1 = untreated enzyme. activation factor at 5 µM. 96,000 tested, under 10 active. AID 1025;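 active = activation factor of at least 2 at 5 µM in the primary screen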
Target sequence (P33261 whole entry, looked up): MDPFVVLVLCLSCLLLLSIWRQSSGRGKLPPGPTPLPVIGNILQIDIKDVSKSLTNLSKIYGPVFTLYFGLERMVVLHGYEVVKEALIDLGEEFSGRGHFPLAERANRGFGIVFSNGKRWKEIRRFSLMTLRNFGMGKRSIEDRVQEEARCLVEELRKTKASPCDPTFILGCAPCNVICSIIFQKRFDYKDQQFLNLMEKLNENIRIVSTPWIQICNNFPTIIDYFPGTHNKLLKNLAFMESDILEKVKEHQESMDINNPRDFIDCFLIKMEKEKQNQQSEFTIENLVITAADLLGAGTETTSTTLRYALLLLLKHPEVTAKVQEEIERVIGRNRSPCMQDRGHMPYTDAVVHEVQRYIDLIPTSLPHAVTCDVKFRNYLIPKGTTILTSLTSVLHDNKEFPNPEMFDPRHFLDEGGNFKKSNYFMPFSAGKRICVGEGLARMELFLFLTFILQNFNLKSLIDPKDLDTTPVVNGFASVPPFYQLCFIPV
CYP2C9 activ – increases human cytochrome P450 2C9 activity; P11712; recombinant CYP2C9, luciferin-H conversion, luminescence; stronger effect = higher value; factor 1 = untreated enzyme, 0 = blocked; activation factor at 5 µM; hit rate 1.4% among 96,000;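 active = activation factor of 2 or more for CYP2C9 at a 5 µM dose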
CYP2C19 inh – human CYP2C19 inhibition | P33261 | CYP2C19 Supersomes, luciferin-H EGE luminescence, 30 min | inhibition, % at 5 µM | hit rate 21% among 96,000 | AID 778;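 active = CYP2C19 inhibition above a set limit at 5 µM in the primary screen, cut at about 50% in these data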
Each line names hits and unclear results; the compound was inactive in the other large screens.

O=S(=O)(NCC(c1cccnc1)N1CCN(c2ccc(F)cc2)CC1)c1cc(F)ccc1F (stereo unspecified)	none (no result: CYP2C9 inh, CYP2C19 act, CYP2C9 activ, CYP2C19 inh)
COCCNC(=O)C(c1ccc(C)o1)N(C(=O)c1snc(C(N)=O)c1N)c1cc(C)cc(C)c1 (stereo unspecified)	CYP2C9 inh 56, CYP2C19 inh 66
COc1ccc(S(=O)(=O)N(CCCN2CCOCC2)Cc2ccc(OC)c(OC)c2)cc1	CYP2C19 inh 88.6
O=C(Nc1nnc(C2CC2)s1)C1Cc2ccccc2CN1S(=O)(=O)c1ccccc1F (stereo unspecified)	CYP2C19 inh 54.7
COc1cc(NC(=O)C2CCCCC2)c(OC)cc1NC(=O)CCC(=O)NCc1ccco1	none
Nc1nc(CSc2ccccn2)nc(Nc2ccccc2)n1	CYP2C9 inh 52, CYP2C19 inh 55
O=C(CSc1nnnn1C1CCCC1)Nc1ccc(F)cc1	none
Cc1ccc(-n2nnnc2SCC(=O)NNC(=O)c2ccco2)cc1C	CYP2C9 activ 2
CCOc1cc(CNc2ccc3cn[nH]c3c2)ccc1OC	CYP2C9 inh 74.9, CYP2C19 inh 88.3
O=C(NCCCN1CCOCC1)c1cc(-c2ccc(O)cc2)on1	CYP2C9 activ 2.2
CC(=O)N1c2ccc(S(=O)(=O)CCC(=O)O)cc2CC1C (stereo unspecified)	none (no result: Cav3 T inh)
Cc1ccccc1Cn1ccc(-c2ccc3c(c2)OCO3)n1	CYP2C9 inh 50, CYP2C19 inh 58
Cc1n[nH]c(=S)n1/N=C/c1ccc(OCc2ccc(Cl)cc2)cc1	none
O=C(COC(=O)c1ccccc1C(=O)N1CCN(c2ccc(F)cc2)CC1)NCc1ccccc1	CYP2C9 inh 86, CYP2C19 inh 82
CCOC(=O)/C(C#N)=C1/SC(CC)C(=O)N1c1ccc(Br)cc1 (stereo unspecified)	CYP2C19 inh 78.4
O=C(COc1ccccc1)Nc1ccc(CSc2ccccc2)cc1	none
CCOC(=O)c1ccccc1NC(=O)c1ccccc1SC	none
Brc1ccccc1C1=Nn2c(nnc2-c2ccccc2)SC1	CYP2C9 inh 62, CYP2C19 inh 90
CCCNc1nc2c(c(=O)[nH]c(=O)n2C)n1CCC(C)C	none
O=C(NCc1ccco1)c1cccc(NC(=O)c2ccco2)c1	CYP2C9 inh 82
Cc1ccc(S(=O)(=O)/C(C#N)=C/c2c(N3CCOCC3)nc3ccccn3c2=O)cc1	none (no result: Cav3 T inh)
O=C(COC(=O)CN1C(=O)c2ccccc2C1=O)Nc1ccc(S(=O)(=O)N2CCCC2)cc1	none
CC(=O)N1CCN(c2cc(N3CCc4ccccc4C3)c(F)cc2[N+](=O)[O-])CC1	CYP2C9 inh 54
COc1ccccc1NC(=O)CN1CCN(c2ccccn2)CC1	none (no result: CYP2C9 inh, CYP2C19 act, CYP2C9 activ, CYP2C19 inh)
Cc1cc(C)n(-c2nnc3n2N=C(c2ccccc2)CS3)n1	CYP2C19 inh 51
Cc1cccc(CN2CCN(CC(=O)O)C2=O)c1	none (no result: CYP2C9 inh, CYP2C19 act, CYP2C9 activ, CYP2C19 inh)
CN=C(Nc1cc(Cl)ccc1Cl)SC1CC(=O)N(c2ccc(C(=O)OC)cc2)C1=O (stereo unspecified)	CYP2C9 inh 100, CYP2C19 inh 92
O=C(CNC(=O)Cc1ccccc1)NCC(=O)OCc1ccc(C(=O)c2ccccc2)cc1	none
COc1ccc(-c2nc(C#N)c(NCCCN(C)C)o2)cc1OC	none
CCN(CC)C(=O)CN(Cc1ccccc1)S(=O)(=O)c1ccc(F)cc1	none
CCCCOc1ccc(OCCNS(=O)(=O)N(C)C)cc1	CYP2C19 inh 54
CON(C)c1nc(OCCNC(=O)OCc2ccc(Cl)cc2Cl)nc(N(C)C)n1	CYP2C9 inh 63
Cc1ncc(N=Nc2ccccc2)c(-c2ccccc2)n1	none (no result: Cav3 T inh)
C=CCn1c(SCCOc2ccccc2)nnc1C(C)NC(=O)c1ccccc1 (stereo unspecified)	none
CCC1Oc2ccc(C)cc2N(CC(=O)N(Cc2ccc(C)o2)C2CC(C)(C)NC(C)(C)C2)C1=O (stereo unspecified)	none (no result: CYP2C9 inh, CYP2C19 act, CYP2C9 activ, CYP2C19 inh)
Cc1cc2ccccc2n1CCNC(=O)c1ccc(Br)o1	none (no result: CYP2C9 inh, CYP2C19 act, CYP2C9 activ, CYP2C19 inh)
COc1cccc(NS(=O)(=O)CC23CCC(CC2=O)C3(C)C)c1 (stereo unspecified)	CYP2C19 inh 58.8
C#CCN(C)CCCOc1ccc(Cl)cc1Cl	none (no result: CYP2C9 inh, CYP2C19 act, CYP2C9 activ, CYP2C19 inh)
COc1ccc(C2NC(=O)NC(c3ccccc3)=C2c2nc3ccccc3s2)cc1 (stereo unspecified)	Cav3 T inh -5.8
COc1ccc2[nH]c(=O)c(CN(Cc3ccccc3)Cc3nnnn3CC3CCCO3)cc2c1 (stereo unspecified)	CYP2C19 inh 72
COc1ccc(C2C3C=CCC(c4cccc(-c5ccc(C)cc5)c4)C3C(=O)N2Cc2ccccc2)cc1Cl (stereo unspecified)	none (no result: CYP2C9 inh, CYP2C19 act, CYP2C9 activ, CYP2C19 inh)
O=P(O)(c1ccc(Cl)cc1)c1ccc(Cl)cc1	none
COc1ccccc1NC(=O)C(CC=C(Cl)Cl)C(C)=O (stereo unspecified)	none
COc1ccc(OCC(=O)Nc2ccc(NC(=O)c3ccco3)cc2)cc1	none
O=C(CN(Cc1cccs1)C(=O)CCC(=O)Nc1nccs1)NCc1ccccc1	CYP2C9 inh 64, CYP2C19 inh 78
CN(C)CCNC(=O)c1ccc(CS(=O)(=O)c2ccc(Br)cc2)o1	none (no result: CYP2C9 inh, CYP2C19 act, CYP2C9 activ, CYP2C19 inh)
COC(=O)Nc1ncc(CN2CCc3ccccc3C2)s1	CYP2C19 inh 76
COC(Cc1nnc(SC)n1-c1ccccc1)OC	none
CSC1=C(C#N)C(c2cccc(Br)c2)CC(=O)N1 (stereo unspecified)	none (no result: CYP2C9 inh, CYP2C19 act, CYP2C9 activ, CYP2C19 inh)
CCOC(=O)c1c(N)sc2c1CCSC2	none
COc1ccc2nc(SCC(N)=O)[nH]c2c1	none
CC(C)(C)C(=O)Nc1cccc(C(=O)c2cccc(NC(=O)C(C)(C)C)c2)c1	CYP2C19 inh 55
O=C(NC1CC1)C1=C[C@H](c2coc3ccccc3c2=O)C[C@H](OCc2ccc(CO)cc2)O1	none (no result: CYP2C9 inh, CYP2C19 act, CYP2C9 activ, CYP2C19 inh)
Cc1cccnc1Nc1nc(-c2ccc(O)cc2)cs1	CYP2C9 inh 63, CYP2C19 inh 88
CC(C)n1c(=S)[nH]c2ccccc2c1=O	none
Cc1ccc(S(=O)(=O)N(Cc2ccccc2)Cc2ccco2)cc1	CYP2C9 inh 90.0, CYP2C19 inh 82.9
O=C(NC1CCCCC1)C1CCCN(S(=O)(=O)c2cnc[nH]2)C1 (stereo unspecified)	CYP2C19 inh 60
COc1ccc(-c2nnc(SCC(=O)N3c4ccccc4Sc4ccccc43)o2)cc1	Cav3 T inh -5.6 (no result: CYP2C9 inh, CYP2C19 act, CYP2C9 activ, CYP2C19 inh)
CCOC(=O)c1ccccc1NC1c2ccccc2C(=O)N1C1CCN(C(=O)OCC)CC1 (stereo unspecified)	Cav3 T inh -5.78
O=C(COC(=O)c1ccc(Br)o1)NCc1ccco1	none (no result: CYP2C9 inh, CYP2C19 act, CYP2C9 activ, CYP2C19 inh)
Cc1cc(NC(=O)CSc2c(C)[nH]c3ccccc23)no1	Cav3 T inh -5.6, CYP2C19 inh 66
COc1ccc(C(CC(=O)c2ccccc2)C2CCCCC2=O)cc1 (stereo unspecified)	CYP2C19 inh 53 (no result: Cav3 T inh)
COc1cc(/C=N/NC(=O)c2cnn3c(C)cc(-c4ccccc4)nc23)ccc1O	none
CC(C)(C)OC(=O)CNC(=O)c1[nH]cnc1C(=O)N[C@@H](Cc1ccccc1)C(=O)OC(C)(C)C	none (no result: CYP2C9 inh, CYP2C19 act, CYP2C9 activ, CYP2C19 inh)
